The source of these data is PubChem BioAssay (NCATS).

In experiment [1] the target is Glutathione peroxidase 1 (Homo sapiens) (UniProt P07203). Briefly: Primary qHTS Assay for Inhibitors of Recombinant Selenoprotein Glutathione Peroxidase 1 (GPX1) (AID 1845191). Also: nearly all actives have a fitted effect of over 65% in size. As to activity, negative = inhibition: % is scaled to controls: 0 for no effect and ±100 for the full control effect. In a few lines:
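GR-coupled readout: NADPH consumption tracked by fluorescence, ex 340/em 450 nm, at t=0 and after 15 min at RT. Final mix 10 nM GPX1, 1 mM GSH, 0.5 mM CHP, 0.5 mM NADPH, 100 nM GR, 0.01% BSA, following 30 min enzyme–compound preincubation.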
In general terms: qHTS replaces the single test concentration by a dilution series.

In experiment [2] the target is Phospholipid hydroperoxide glutathione peroxidase GPX4 (Homo sapiens) (UniProt P36969). Description: Primary qHTS Assay for Inhibitors of Recombinant Selenoprotein Glutathione Peroxidase 4 (GPX4) (AID 1845192). Also: nearly all actives have a fitted effect of over 65% in size. As to activity change, negative = inhibition: series mostly up to about 50 µM; % is scaled to controls: 0 for no effect and ±100 for the full control effect. The gist of the method: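 Steps: GPX4 plus compound, 30 min RT; add GR/GSH/NADPH master mix; start with cumene hydroperoxide; read 340/450 nm fluorescence at 0 and 15 min. Finals were 200 nM GPX4, 1 mM GSH, 0.5 mM CHP, 0.5 mM NADPH, 100 nM GR.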
Chain of Phospholipid hydroperoxide glutathione peroxidase GPX4 (Homo sapiens) (P36969 whole entry, looked up): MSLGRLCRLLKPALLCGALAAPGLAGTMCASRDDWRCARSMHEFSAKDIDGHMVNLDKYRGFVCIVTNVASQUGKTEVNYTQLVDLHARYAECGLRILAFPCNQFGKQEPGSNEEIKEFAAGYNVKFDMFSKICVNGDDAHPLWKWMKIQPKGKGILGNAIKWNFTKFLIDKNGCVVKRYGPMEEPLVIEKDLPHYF

Experiment [3] has as its target Luciferin 4-monooxygenase (Photinus pyralis) (UniProt P08659). Briefly: Primary firefly luciferase (FLuc) qHTS assay for identification of artifact compounds. (AID 1845220). Also: nearly all actives have a fitted effect of over 60% in size. Also: potency is read from the fitted curve at half-maximal effect.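 As to activity change, negative = inhibition: series mostly up to about 54 µM; plate controls were DMSO vehicle for no effect and no enzyme for full effect.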 In a few lines:
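Titrated compounds were incubated 15 min at RT, protected from light, with luciferin and ATP at 10 uM; reaction started with 10 nM FLuc, luminescence imaged at 5 min, and concentration-response fitted by Hill equation.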

Experiment [4] can be described thus: Primary fluorescence-based thiol-reactive (MSTI) qHTS assay for identification of artifact compounds. (AID 1845221). Also: nearly all actives have a fitted effect of over 65% in size. Also: potency is read from the fitted curve at half-maximal effect.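 As to activity change, negative = thiol reactive: series mostly up to about 54 µM; thiol-reactive compounds lower the probe fluorescence signal.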 In a few lines: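 Thiol-reactive compounds detected by quenching of 4 uM MSTI fluorescence (525/598 nm) after 1 h room-temperature dark incubation in PBS pH 7.4, 2% DMSO. qHTS titration; percent inhibition Hill-fitted against Acetyl-MSTI/MSTI controls.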

Experiment [5] relates to Nanoluciferase (engineered Oplophorus gracilirostris luciferase). Description: Primary Nanoluciferase (NLuc) qHTS assay for identification of artifact compounds. (AID 1845222).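 Also: NLuc secreted into diluted conditioned medium of S16 cells; series mostly up to about 54 µM; 0% = DMSO and -100% = no enzyme.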 In a few lines:
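qHTS format, against NLuc in S16 cell-conditioned medium. Nano-Glo substrate 1:100 was added after 15 min at room temperature. Luminescence was taken after a further 5 min.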

Experiment [6] is described as follows: Primary redox qHTS assay for identification of artifact compounds. (AID 1845223).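 Also: 0% = DMSO and 100% = reference compound.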 The gist of the method: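 Redox-cycling detection via DTT (250 uM final) oxidation coupled to Amplex Red (25 uM)/HRP (250 mU/mL) in HBSS. 15 min preincubation plus 30 min after DTT, room temperature. Ex/Em 525/598 nm; 4-parameter Hill fit against DMSO and 10 uM DA3003.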

Unmarked numbers belong to inactive results. Records with an inconclusive call do not appear. Active and inactive are the calls of the source. Calls follow the shape of the dose curve; as a rule, active = well fitted curve in the direction sought with a large enough effect; inconclusive = small, poorly fitted or top-dose-only effect, or another doubt; inactive = no such curve, though single readings can be large; an effect the other way counts as inactive or inconclusive.

Chain of Glutathione peroxidase 1 (Homo sapiens) (P07203 whole entry, looked up): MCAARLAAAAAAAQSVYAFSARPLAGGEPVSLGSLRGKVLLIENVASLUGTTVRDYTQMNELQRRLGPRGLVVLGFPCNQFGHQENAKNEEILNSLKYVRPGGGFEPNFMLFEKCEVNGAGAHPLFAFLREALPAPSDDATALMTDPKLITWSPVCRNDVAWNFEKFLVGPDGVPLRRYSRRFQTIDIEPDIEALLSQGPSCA

As to `CC(=O)OC1/C(C)=C/C(=O)C(OC(C)=O)C(C)(C)/C=C/C(C)C(=O)C2(OC(C)=O)CC(C)C(OC(=O)c3ccccc3)C12` (stereo not given), the Potency result in experiment [1], in experiment [2], in experiment [3], in experiment [4] and in experiment [5] was “inactive” in each case.
With `C=CC(C)(O)CC/C=C(\C)C(=O)OC1C(O)C(CO)OC(OC(=O)C23CCC(C)(C)CC2C2=CCC4C5(C)CCC(OC6OC(COC7OCC(OC(C)=O)C(O)C7OC7OC(COC(C)=O)C(O)C(O)C7O)C(O)C(O)C6O)C(C)(C)C5CCC4(C)C2(C)C(O)C3O)C1OC1OCC(OC2OCC(O)C(OC3OCC(O)C(O)C3O)C2O)C(O)C1O` (stereo not given), the outcome was “inactive [at 9.52 µM]” in experiment [1] and “inactive [at 9.73 µM]” in experiment [2]. For the same compound, the activity change, negative = inhibition in experiment [3] was 0.903% [at 6.45 µM]. The activity change, negative = thiol reactive in experiment [4] is 213% [at 6.41 µM]. Further, the activity, negative = inhibition in experiment [5] was 2.81% [at 6.45 µM]. The redox activity (% of DA3003) in experiment [6] is -2.76% [at 6.41 µM].
Turning to `C[C@@H]1O[C@@H](O[C@H]2[C@H](O)[C@@H](O[C@@H]3O[C@H](CO)[C@@H](O)[C@H](O[C@@H]4O[C@H](CO)[C@@H](O)[C@H](O)[C@H]4O)[C@H]3O)[C@H](O[C@H]3CC[C@@]4(C)C(=CC[C@@H]5C4CC[C@@]4(C)C5C[C@@H]5OC6(CC[C@@](C)(CO[C@@H]7O[C@H](CO)[C@@H](O)[C@H](O)[C@H]7O)O6)[C@@H](C)[C@@H]54)C3)O[C@@H]2CO)[C@H](O)[C@H](O)[C@H]1O` (stereo not given in full), the values for the activity, negative = inhibition in experiment [1] and in experiment [5] were -7.69% [at 9.52 µM] and -0.894% [at 11.6 µM], respectively. Also, the results for the activity change, negative = inhibition in experiment [2] and in experiment [3] were -8.14% [at 9.73 µM] and -3.7% [at 11.6 µM], respectively. In addition, the activity change, negative = thiol reactive in experiment [4] is 201% [at 11.5 µM]. Moreover, the redox activity (% of DA3003) in experiment [6] was 7.08% [at 11.5 µM].
As for `COc1cccc(Nc2ncnn3ccc(CN4CC[C@@H](N)[C@H](O)C4)c23)c1`, the Potency entry in experiment [1], in experiment [2], in experiment [3], in experiment [4] and in experiment [5] was “inactive” each time.
As to `COc1c2cc(c(O)c1OC)-c1cc(ccc1O)CCC(O)CCCC2` (stereo not given), the Potency entry in experiment [1], in experiment [2], in experiment [3], in experiment [4], in experiment [5] and in experiment [6] was “inactive” throughout.
With `C[C@@]12C[C@]3(O)O[C@H](O1)[C@]1(COC(=O)c4ccccc4)[C@H]3C[C@@]12O[C@@H]1O[C@H](CO)[C@@H](O)[C@H](O)[C@H]1O`, the Potency entry in experiment [1], in experiment [2], in experiment [3], in experiment [4], in experiment [5] and in experiment [6] was “inactive” throughout.
On to `CC(=O)OC1C(O)CC2(C)C(CCC(C)C23Cc2c(O)cc(CO)c(C=O)c2O3)C1(C)C` (stereo not given), for which the Potency entry in experiment [1], in experiment [2], in experiment [3], in experiment [4] and in experiment [5] was “inactive” each time.
In the case of `Cc1cc(OCc2nc(-c3ccccc3Cl)cs2)ccc1OCC(=O)O`, the Potency entry in experiment [1], in experiment [2], in experiment [4] and in experiment [5] was “inactive” in each case. In addition, in experiment [3], the Potency was 9.53 µM (active).
As for `CO[C@H]1/C=C/[C@@](C)(O)/C=C/C(=O)O[C@H](C)[C@@H](C)CC/C=C/1C`, the Potency entry in experiment [1], in experiment [2], in experiment [3], in experiment [4], in experiment [5] and in experiment [6] was “inactive” throughout.
On to `Oc1ccc2nc(CN3CCC(Cc4ccccc4F)CC3)[nH]c2c1`, for which the Potency result in experiment [1], in experiment [2], in experiment [3], in experiment [4], in experiment [5] and in experiment [6] was “inactive” each time.
As for `O=S(=O)(NC1CCC(c2cc(F)ccc2F)(S(=O)(=O)c2ccc(Cl)cc2)CC1)C(F)(F)F` (stereo not given), the Potency result in experiment [1], in experiment [2], in experiment [3], in experiment [4], in experiment [5] and in experiment [6] was “inactive” throughout.
For `COc1ccccc1Oc1ccc(N(Cc2cccnc2)S(=O)(=O)CC(F)(F)F)cc1`, the Potency entry in experiment [1], in experiment [2], in experiment [3], in experiment [4], in experiment [5] and in experiment [6] was “inactive” each time.
Take `C=C1CCC2C(C)(C)C(O)CCC2(C)C1CCC(C)CCO` (stereo not given): the Potency result in experiment [1], in experiment [2], in experiment [3] and in experiment [5] was “inactive” in each case. Besides, the Potency in experiment [4] was 16.5 µM (active).
As for `O=C(Nc1ccccc1-c1cn2c(CN3CCNCC3)csc2n1)c1ccc2ccccc2n1`, the Potency result in experiment [1], in experiment [2], in experiment [3], in experiment [4], in experiment [5] and in experiment [6] was “inactive” throughout.
`C[C@H]1C(=O)N2c3ccccc3[C@@]3(O)C[C@@H]4C(=O)N[C@](C)(c5nc6ccccc6c(=O)n54)N1[C@@H]23`: the Potency entry in experiment [1], in experiment [2], in experiment [3], in experiment [4] and in experiment [5] was “inactive” in each case.
In the case of `C=C1CCC2C(C)(C(=O)O)CCCC2(C)C1CCC(C)CC(=O)O` (stereo not given), the Potency entry in experiment [1], in experiment [2], in experiment [3], in experiment [4] and in experiment [5] was “inactive” each time.
Turning to `Cc1nc2ccc(Oc3ccc(F)cc3)cc2c(=O)n1C[C@H]1CCCN(C(C)C)C1`, the Potency result in experiment [1], in experiment [2], in experiment [3], in experiment [4] and in experiment [5] was “inactive” each time.
For the compound `C=C(C)[C@@H]1CC[C@]2(C)CC[C@]3(C)[C@H](CC[C@@H]4[C@@]5(C)CC[C@@H](O)C(C)(C)[C@@H]5CC[C@]43C)[C@@H]12`, the Potency entry in experiment [1], in experiment [2], in experiment [3], in experiment [4], in experiment [5] and in experiment [6] was “inactive” each time.
